# Experimental data taken from PubChem BioAssay (NCATS).
# Values joined by “and” are separate entries in the source; they are usually repeats but may differ in a detail not shown here. Equal entries are not always repeated. Results filed as inconclusive are left out. Active and inactive are the calls of the source. The call rests on the fitted dose curve; in most records, active means well fitted inhibition curve with a large enough effect in the signal ratio, with a control signal flat (not every such curve was filed as active); inconclusive means small, poorly fitted or top-dose-only effect, or effect the other way, or a change in a side signal; inactive means flat fitted curve, though single readings scatter; the % refers to the signal ratio.
# Target: Thyroid hormone receptor beta (Homo sapiens) (UniProt P10828)
# Assay: qHTS assay for small molecule antagonists of thyroid hormone receptor beta signaling (AID 588547);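 on activity change % (negative = inhibition): cells stimulated with 0.4 nM T3 agonist during compound exposure; series mostly up to about 77 µM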
# Conditions: TR-UAS-bla HEK293, beta-lactamase ratio, antagonist mode, 18 h
# From the text: NIH Chemical Genomics Center [NCGC] U.S. Environmental Protection Agency [EPA] National Institutes of Environmental Health Sciences [NIEHS] National Toxicology Program [NTP] NCGC Assay Overview Thyroid hormone receptor (TR) belongs to nuclear hormone receptor superfamily. There are two subtypes for TR: TR-alpha and TR-beta. TR-beta plays a major role in regulating plasma cholesterol levels and it mediates the biological activities of thyroid hormone. Screening environmental chemicals on TR-beta signaling will provide important information for the mechanism of compound action.
# NCGC Assay Protocol Summary Using a beta-lactamase reporter-gene under control of the TR response element, a cell-based assay [GeneBLAzer TR-UAS-bla-GripTite assay developed by Invitrogen] was used to measure TR-beta signaling in antagonist mode. TR-UAS-bla-GripTite HEK 293 cells were used with assay medium containing 2% charcoal/dextran FBS, 0.1 mM NEAA and 1 mM sodium pyruvate. The assay was performed in clear bottom black Greiner 1536-well plates. Library compounds were measured for their ability to inhibit the reporter gene activity. Compounds were screened in a titration series in 1536-well format. The fluorescence intensity (405 nm excitation, 460/530 nm emission) was measured using an EnVision plate reader. […] Concentration-response titration points for each compound were fitted to the Hill equation yielding concentrations of half-maximal inhibition (IC50) and maximal response (efficacy) values. qHTS protocol for TR-beta beta-lactamase assay in antagonist mode [Step] [Parameter] [Value] [Description] 1. Reagent; 5 uL; 2500 cells/well 2. Incubation; 37 C for 4 hrs 3. Compounds; 23 nL; 0.59 nM to 92 uM 4. Controls (DMSO); 23 nL 5. Agonist (Stimulator); 1uL; T3 at 0.4nM (final) concentrations 6. Incubation; 37 C for 18 hrs 7. Detection reagent; 1 uL of CCF4-dye 8. Incubation; RT for 2 hrs 9. Detection; Fluorescence; Envision plate reader
# On the % scale 0 is the no-effect control and ±100 the full control effect.
# Sequence of Thyroid hormone receptor beta (Homo sapiens) (P10828 whole entry, looked up): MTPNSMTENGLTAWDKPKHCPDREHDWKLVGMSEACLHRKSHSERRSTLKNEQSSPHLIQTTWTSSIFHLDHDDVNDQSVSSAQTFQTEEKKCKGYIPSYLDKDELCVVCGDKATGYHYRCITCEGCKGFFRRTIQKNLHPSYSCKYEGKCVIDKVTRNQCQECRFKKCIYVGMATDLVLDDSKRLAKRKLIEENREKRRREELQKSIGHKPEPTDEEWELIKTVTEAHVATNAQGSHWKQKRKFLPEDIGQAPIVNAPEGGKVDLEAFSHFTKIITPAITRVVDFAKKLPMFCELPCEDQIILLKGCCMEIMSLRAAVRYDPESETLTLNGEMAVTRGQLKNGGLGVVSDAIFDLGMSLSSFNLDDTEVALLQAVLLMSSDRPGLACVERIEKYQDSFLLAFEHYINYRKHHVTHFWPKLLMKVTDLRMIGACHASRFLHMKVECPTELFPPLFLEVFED
Structure (SMILES),activity change % (negative = inhibition),Potency
O=C=Nc1ccc(Cl)cc1,-1.95% (inactive),
CCNc1nc(Cl)nc(NC(C)(C)C)n1,-28% (inactive),
Nc1nc(N)nc(Cl)n1,-10% (inactive) and 5.94% (inactive) and 4.29% (inactive),
CCc1cnc(C2=NC(C)(C(C)C)C(=O)N2)c(C(=O)O)c1 (stereo not given),-0.801% (inactive),
Cc1cnc(C2=NC(C)(C(C)C)C(=O)N2)c(C(=O)O)c1 (stereo not given),-3.72% (inactive) and -20.5% (inactive),
CCOP(=O)(OCC)SCSCC,4.37% (inactive),
CC1=C(C(=O)Nc2ccccc2)S(=O)(=O)CCO1,,39.8 µM (active)
CC(C)=CC1[C@H](C(=O)OCc2cccc(Oc3ccccc3)c2)C1(C)C (stereo not given in full),2.1% (inactive),
CCOC(=O)C(C)OC(=O)c1cc(Oc2ccc(C(F)(F)F)cc2Cl)ccc1[N+](=O)[O-] (stereo not given),11.5% (inactive),
COc1cc(Cl)c(OC)cc1Cl,4.96% (inactive),
CCOS(=O)(=O)OCC,3.34% (inactive),
CCCCN(CC)c1c([N+](=O)[O-])cc(C(F)(F)F)cc1[N+](=O)[O-],-21.6% (inactive),
CC[C@H]1CCCC(O[C@H]2CC[C@H](N(C)C)[C@@H](C)O2)[C@@H](C)C(=O)C2=C[C@@H]3[C@@H](C=C[C@@H]4C[C@@H](O[C@@H]5O[C@@H](C)[C@H](OC)[C@@H](OC)[C@H]5OC)C[C@@H]34)[C@@H]2CC(=O)O1 (stereo not given in full),-5.92% (inactive),
O=S(=O)(c1ccc(O)cc1)c1ccc(O)cc1,5% (inactive),
O=P(O)(O)CCCl,22.1% (inactive) and 18.2% (inactive),
O=C(O)COc1ccc(Cl)cc1,-4.24% (inactive),
CCC(C)(C)c1cc(-n2nc3ccccc3n2)c(O)c(C(C)(C)CC)c1,12% (inactive),
Cc1cc(C)nc(NC(=O)NS(=O)(=O)c2ccccc2C(=O)OC2COC2)n1,4.53% (inactive),
CCCCCCCCCCCCN(C)C,-6.18% (inactive),
CSc1nnc(C(C)(C)C)c(=O)n1N,-9.71% (inactive),

Structure (SMILES),activity change % (negative = inhibition),Potency
FC(F)(F)c1ccc(OCCCOc2c(Cl)cc(OCC=C(Cl)Cl)cc2Cl)nc1,2.93% (inactive),
CCc1cc(C)cc(CC)c1-c1c(OC(=O)C(C)(C)C)n2n(c1=O)CCOCC2,-5.07% (inactive),
C#CCC1=C(C)[C@H](OC(=O)[C@H]2[C@H](C=C(C)C)C2(C)C)CC1=O,-5.41% (inactive),
CCOP(=O)(OCC)SCS(=O)(=O)C(C)(C)C,-16.4% (inactive),
CCOP(=O)(O)C(N)=O,-0.728% (inactive),
CCOP(=S)(OCC)Oc1ncn(-c2ccccc2)n1,4.61% (inactive),
O=[N+]([O-])c1ccc(Nc2ccccc2)cc1,-15.7% (inactive),
CC(C)C1(C)N=C(c2ncccc2C(=O)O)NC1=O (stereo not given),2.89% (inactive),
CCNS(=O)(=O)C(F)(F)C(F)(F)C(F)(F)C(F)(F)C(F)(F)C(F)(F)C(F)(F)C(F)(F)F,23.1% (inactive),
CC(C)[C@H](C(=O)O[C@H](C#N)c1cccc(Oc2ccccc2)c1)c1ccc(Cl)cc1,-0.522% (inactive),
CCOP(=S)(OCC)SCn1c(=O)oc2cc(Cl)ccc21,-26.9% (inactive),
CCC[CH2][Sn]([CH2]CCC)([CH2]CCC)[CH2]CCC,-9.45% (inactive),
O=C(NC(=O)c1c(F)cccc1F)Nc1ccc(Cl)cc1,-1.34% (inactive),
CC1(C)[C@H](C=C(Cl)Cl)[C@H]1C(=O)O[C@H](C#N)c1ccc(F)c(Oc2ccccc2)c1,-23.6% (inactive),
N#CN=C1SCCN1Cc1ccc(Cl)nc1,-1.19% (inactive),
OC(Cn1cncn1)(c1ccc(F)cc1)c1ccccc1F (stereo not given),10.3% (inactive),
O=C(Nc1ccccc1)Nc1ccnc(Cl)c1,16% (inactive),
O=CNC(N1CCN(C(NC=O)C(Cl)(Cl)Cl)CC1)C(Cl)(Cl)Cl (stereo not given),-18.1% (inactive),
COC(=O)C(C)Oc1ccc(Oc2ccc(Cl)cc2Cl)cc1 (stereo not given),8.67% (inactive),
CCC[CH2][Sn]([CH2]CCC)([O]C(C)=O)[O]C(C)=O,-21.2% (inactive),
